Compounds with a hit are over-represented: about 2% of the library has one in this group of screens.
Neddylation inh: blocks human cullin neddylation; P61081+Q13564; TR-FRET cullin neddylation, biochemical; inhibition, % at 25 µM; hit rate 0.58% among 360,000; in the data active = inhibition above about 36%
sPLA2-III inh: Blocks human group III sPLA2 activity; inhibition, % at 12.2 µM; QFRET BODIPY PC-A2 liposome hydrolysis, fluorescence; hit rate 0.56% among 370,000;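 active = inhibition above mean plus 3 SD of compounds lying within the high and low control bounds, cut at about 19% in these data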;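 note: 0% = median of test compound wells and 100% = no enzyme DMSO wells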
Target sequence (Q9NZ20 whole entry, looked up): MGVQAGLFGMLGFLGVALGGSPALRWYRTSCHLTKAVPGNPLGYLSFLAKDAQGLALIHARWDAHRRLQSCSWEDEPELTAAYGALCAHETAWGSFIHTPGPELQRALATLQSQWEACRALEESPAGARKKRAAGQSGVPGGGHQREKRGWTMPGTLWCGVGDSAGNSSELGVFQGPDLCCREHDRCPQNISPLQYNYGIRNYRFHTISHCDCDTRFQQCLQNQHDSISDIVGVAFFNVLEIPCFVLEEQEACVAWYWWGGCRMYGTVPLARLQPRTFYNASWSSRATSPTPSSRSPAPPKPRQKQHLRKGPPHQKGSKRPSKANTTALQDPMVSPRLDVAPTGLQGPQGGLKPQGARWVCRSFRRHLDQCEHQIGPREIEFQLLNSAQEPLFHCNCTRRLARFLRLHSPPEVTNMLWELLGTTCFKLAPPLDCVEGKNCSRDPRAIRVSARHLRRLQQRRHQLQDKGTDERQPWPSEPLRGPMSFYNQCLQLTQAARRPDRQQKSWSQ
NadD inh: inhibitors of Staphylococcus aureus NadD; purified NadD enzyme, colorimetric absorbance read-out; inhibition, % at 20 µM; hit rate 0.78% among 360,000; AID 602399; in the data active = inhibition above about 26%
DAGLB inhibitor: diacylglycerol lipase beta (human) inhibition; Q8NCG7; hit rate 0.059% among 340,000; inhibition, % at 5.17 µM; AID 504411; HEK293T DAGLB membrane lysate, EnzChek fluorogenic substrate; in the data active = inhibition above about 34%;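 note: 0% = enzyme with vehicle and 100% = wells lacking enzyme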
ARNT TACC3 PPI: disrupts binding between human ARNT and TACC3 | AlphaScreen His-ARNT PAS-B/GST-TACC3 binding, luminescence; TACC3 fragment carries E629A point mutation | inhibition, % at 9.99 µM | hit rate 0.66% among 390,000 | AID 623870;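 active = mean inhibition of replicates at least 50% and at least half of replicates each reaching 50%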;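 note: 0% = complete ARNT plus TACC3 wells and 100% = ARNT alone without TACC3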
NadD conf: confirmation of Staphylococcus aureus NadD inhibitors; shares compounds with NadD inh; purified S. aureus NadD, colorimetric enzyme assay; inhibition, % at 20 µM; hit rate 13% among 2,000; AID 624309; in the data active = inhibition mostly above about 42%, no sharp cut-off; inactive = mostly below about 42%
Starred values were filed as active, the others as inactive; . = no result shown.

SMILES | Neddylation inh | sPLA2-III inh | NadD inh | DAGLB inhibitor | ARNT TACC3 PPI | NadD conf
OCCN1CCN(CC(O)COc2ccc(C34CC5CC(CC(C5)C3)C4)cc2)CC1 (configuration not stated) | 3.0 | -15.3 | -2.7 | 6.1 | 4.2 | .
CN1C(=O)c2cc(NC(=O)c3ccc(F)cc3)ccc2OC[C@@H]2O[C@H](CC(=O)O)CC[C@H]21 | . | . | . | . | -11.2 | .
Nc1nonc1-n1nnc(C(=O)N/N=C/c2ccc(Br)cc2)c1CSC1=NCCS1 | -23.2 | -10.4 | 31.9* | -2.3 | -4.8 | 27.5
O=C(Nc1ccccc1F)N1C[C@H]2[C@@H](c3ccccc31)[C@H](CO)N2C(=O)C1CC1 | . | . | . | . | 2.4 | .
Cc1ccccc1-c1cc(C(=O)Nc2sc(C(=O)OC(C)C)c(C)c2C#N)c2ccccc2n1 | -1.4 | -6.2 | 73.9* | 7.7 | 2.6 | 27.3
O=C(CSc1nnc2c3ccccc3c3ccccc3c2n1)Nc1ccccc1F | -6.9 | -2.9 | 41.7* | 6.5 | 3.6 | 3.1
Cc1ccc(-c2nc(NC(=O)CSc3cc(C)c4ccccc4n3)ns2)cc1 | -111.2 | -4.2 | 30.5* | -2.5 | -8.7 | 1.2
Cc1cccc(N2CC(C(=O)Nc3nnc(SCCN4CCOCC4)s3)CC2=O)c1 (configuration not stated) | 11.8 | -7.5 | 26.6* | 4.4 | 1.6 | 20.1
C[C@@H]1CN([C@@H](C)CO)C(=O)c2cc(NC(=O)NC3CCCCC3)ccc2O[C@H]1CN(C)CC1CCCCC1 | . | . | . | . | 4.8 | .
CO[C@H]1CC[C@@H]2CCN(C)C(=O)CC3(CCCCC3)CN(C)C(=O)c3cccc(C#N)c3OC[C@H]1O2 | . | . | . | . | -7.9 | .
C[C@@H]1CN([C@H](C)CO)C(=O)c2cc(NC(=O)CCC(F)(F)F)ccc2O[C@@H](C)CCCCO[C@@H]1CN(C)Cc1ccccc1 | . | . | . | . | -4.2 | .
Cc1ccc(OCc2ccc(C(=O)Nc3nc4ccccc4n3Cc3ccccc3)o2)c([N+](=O)[O-])c1 | 9.7 | -3.4 | 34.0* | 0.1 | -8.4 | 7.0
N=c1scc(-c2ccccc2)n1/N=C/c1ccco1 | -0.9 | 14.2 | 37.5* | 8.8 | 15.8 | 45.0
CCOc1ccc(N=Nc2c(=O)[nH]n3c(C)cc(C)nc23)cc1 | -144.8 | 0.1 | 0.4 | 4.3 | 1.4 | .
COc1cc(/C=C2/N=C(c3ccccc3)OC2=O)c(F)cc1OCc1ccccc1 | -16.8 | -32.0 | 38.8* | 2.9 | 1.4 | 6.1
COc1ccc(C(=O)CCC(=O)N2CCN(c3cccc(Cl)c3)CC2)cc1 | -6.3 | -1.6 | -2.3 | -1.7 | 0.4 | .
Fc1ccc(-c2nc3ccc(Br)cn3c2Cc2cccc(F)c2)cc1 | -84.0 | -28.8 | 6.9 | . | . | .
CCOc1ccc(C(=O)Nc2cccc(-c3cc4ccccc4oc3=O)c2)cc1[N+](=O)[O-] | 6.5 | 5.9 | 36.5* | -7.3 | 15.8 | -3.7
COc1ccc(NC(=O)N(C)C[C@H]2OCCCC[C@H](C)Oc3ccc(NC(=O)NC(C)C)cc3C(=O)N([C@@H](C)CO)C[C@@H]2C)cc1 | . | . | . | . | -1.4 | .
CC(C)c1ccc(/C=N/NC(=O)c2nnn(-c3nonc3N)c2CSC2=NCCS2)cc1 | 5.4 | -4.0 | 31.8* | -0.5 | 6.4 | 21.5
N/C(=N\N=C\c1ccnc2ccccc12)SC1CC(=O)N(c2ccc(Br)cc2)C1=O (configuration not stated) | -8.9 | -6.3 | 46.4* | 2.2 | . | 7.4
Cc1ccc(-c2cc(-c3ccc(Cl)cc3)c(C#N)c(N)n2)o1 | 48.4* | 11.9 | 58.6* | 5.4 | -3.7 | 70.8*
Cc1ccc(-c2cc(-c3ccc4c(c3)OCO4)c(C#N)c(N)n2)o1 | 28.1 | -3.7 | 39.3* | -5.7 | 0.6 | 32.7
COc1ccc(-c2csc3ncnc(N4CCN(S(=O)(=O)c5cccc(C(F)(F)F)c5)CC4)c23)cc1 | -176.9 | -6.7 | 17.4 | -1.8 | -5.9 | .
CCCC(=O)Nc1ccc2c(c1)OC[C@@H](C)N(Cc1cncnc1)C[C@@H](C)[C@@H](OC)CN(C)C2=O | . | . | . | . | -6.4 | .
COc1cc2c(cc1OC)CN(C(=O)[C@@H]1[C@H]3C(=O)O[C@H](c4ccccc4)[C@H](c4ccccc4)N3[C@H](c3ccc(OCCO)cc3)[C@@]13C(=O)Nc1ccc(C#CC4(O)CCCCCC4)cc13)CC2 | . | . | . | . | -4.2 | .
CCOc1ccc2nc(N3C(=O)/C(=C/c4ccccc4)NC3=S)sc2c1 | 11.7 | -6.2 | 32.9* | 5.5 | . | 7.8
CN(C)CC(=O)N[C@H]1CC[C@H](CC(=O)NCc2ccccc2F)O[C@H]1CO | . | . | . | . | -3.2 | .
